Results on six compounds are retold here after PubChem BioAssay.

Test [1] has as its system Plasmodium falciparum Sir2 (PF13_0152, Sir2A). In words: Plasmodium falciparum Sir2A binding compounds – biochemical, small-molecule microarray, 635 nm fluorescence, primary screen (AID 1098).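 Further: score merges spot fluorescence intensity with its signal-to-noise ratio.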 As to conditions: fluorescence 635 nm, higher = more signal.
The nature of test [2]: probe aDKK1 binding to arrayed compounds – biochemical, biotinylated probe, 635/667 nm fluorescence, primary screen (AID 1099).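 Further: score merges 667nm spot fluorescence with signal to noise across triplicate slides.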 As to conditions: small-molecule microarray, higher = more signal.
The nature of test [3]: probe aCHRDL2 binding to arrayed compounds – biochemical, biotinylated probe, 635/667 nm fluorescence, primary screen (AID 1100). Particulars: small-molecule microarray, higher = more signal.
Test [4] is described as follows: change in splice reporter luminescence, either direction, cell-based, HEK293, spliceosome inhibition project, primary screen (AID 1101).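 Further: HEK293 cells carrying a splicing-competent luciferase reporter gene; test concentration not given here.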 Particulars: HEK293 splicing luciferase reporter, 24 h, higher = more signal, called active from +8 up or from −8 down. In general terms: Reporter assays use an easily measured gene product as a stand-in for the process of interest.

Test [5] concerns the target Fibroblast growth factor 10 (Homo sapiens) (UniProt O15520). In words: compounds binding fibroblast growth factor 10 – biochemical, small-molecule microarray, 635 nm fluorescence, primary screen (AID 1102). Particulars: FGF10 binding, fluorescence 635 nm, higher = more signal.
For test [6], the system named is glycogen synthase kinase-3 (GSK3A per assay name; protocol says GSK3B). In words: compounds binding glycogen synthase kinase-3 – biochemical, small-molecule microarray, 635 nm fluorescence, GSK3A, primary screen (AID 1103). Further: the record names both GSK3A and GSK3B. As to conditions: fluorescence 635 nm, higher = more signal.
In test [7] the target is Epidermal growth factor receptor (Homo sapiens) (UniProt P00533). In words: compounds binding epidermal growth factor receptor – biochemical, small-molecule microarray, 635 nm fluorescence, primary screen (AID 1104).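 Further: score merges 667 nm emission intensity with spot signal to noise over triplicate slides.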 Particulars: EGFR binding, higher = more signal.
Sequence of Epidermal growth factor receptor (Homo sapiens) (P00533 whole entry, looked up): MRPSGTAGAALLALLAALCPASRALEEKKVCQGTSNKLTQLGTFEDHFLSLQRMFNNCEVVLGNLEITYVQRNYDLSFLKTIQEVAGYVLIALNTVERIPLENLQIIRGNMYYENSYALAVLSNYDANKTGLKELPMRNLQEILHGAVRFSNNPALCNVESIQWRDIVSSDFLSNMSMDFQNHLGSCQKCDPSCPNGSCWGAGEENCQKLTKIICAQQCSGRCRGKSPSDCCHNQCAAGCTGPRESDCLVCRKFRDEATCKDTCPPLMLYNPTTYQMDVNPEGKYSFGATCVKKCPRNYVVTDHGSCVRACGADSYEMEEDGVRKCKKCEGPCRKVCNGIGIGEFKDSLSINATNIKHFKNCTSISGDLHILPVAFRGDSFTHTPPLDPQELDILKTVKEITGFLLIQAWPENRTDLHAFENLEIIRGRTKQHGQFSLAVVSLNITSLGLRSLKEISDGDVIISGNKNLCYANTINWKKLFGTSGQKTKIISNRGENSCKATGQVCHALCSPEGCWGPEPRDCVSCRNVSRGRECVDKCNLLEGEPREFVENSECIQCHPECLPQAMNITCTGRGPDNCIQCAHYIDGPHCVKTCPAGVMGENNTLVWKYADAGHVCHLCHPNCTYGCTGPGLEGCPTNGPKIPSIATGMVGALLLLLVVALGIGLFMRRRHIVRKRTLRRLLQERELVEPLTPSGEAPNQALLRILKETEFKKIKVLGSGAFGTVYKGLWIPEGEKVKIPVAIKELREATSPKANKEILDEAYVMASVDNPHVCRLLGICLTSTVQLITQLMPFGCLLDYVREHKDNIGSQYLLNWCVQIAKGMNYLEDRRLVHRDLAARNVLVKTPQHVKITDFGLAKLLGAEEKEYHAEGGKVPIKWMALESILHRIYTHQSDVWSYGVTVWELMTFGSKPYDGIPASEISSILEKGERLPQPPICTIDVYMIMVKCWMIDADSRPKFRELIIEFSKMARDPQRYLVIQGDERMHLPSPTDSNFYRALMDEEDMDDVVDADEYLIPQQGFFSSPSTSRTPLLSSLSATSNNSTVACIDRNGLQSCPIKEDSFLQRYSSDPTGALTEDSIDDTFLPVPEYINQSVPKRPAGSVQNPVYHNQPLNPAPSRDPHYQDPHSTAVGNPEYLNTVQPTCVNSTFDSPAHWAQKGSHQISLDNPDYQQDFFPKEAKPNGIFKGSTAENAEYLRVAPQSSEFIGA
For test [8], the target named is Follistatin-related protein 3 (Homo sapiens) (UniProt O95633). In words: compounds binding follistatin-related protein 3 – biochemical, small-molecule microarray, 635 nm fluorescence, primary screen (AID 1105).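 Further: score merges emission near 667 nm and signal to noise per printed spot across three slides.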 As to conditions: FSTL3 binding, higher = more signal.
Sequence of Follistatin-related protein 3 (Homo sapiens) (O95633 whole entry, looked up): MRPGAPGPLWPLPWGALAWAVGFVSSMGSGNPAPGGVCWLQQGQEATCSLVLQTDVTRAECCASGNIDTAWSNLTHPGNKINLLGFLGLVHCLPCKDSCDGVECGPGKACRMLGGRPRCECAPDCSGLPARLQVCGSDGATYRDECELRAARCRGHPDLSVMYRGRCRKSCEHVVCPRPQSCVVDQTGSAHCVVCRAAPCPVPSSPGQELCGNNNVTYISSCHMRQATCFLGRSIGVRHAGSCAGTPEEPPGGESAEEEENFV
Test [9] concerns the target Dickkopf-related protein 1 (Homo sapiens) (UniProt O94907). In words: small molecules binding DKK1 protein – biochemical, small-molecule microarray, 635 nm fluorescence scan, primary screen (AID 1106).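 Further: score merges emission near 667 nm with signal to noise over three replicate slides.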 As to conditions: higher = more signal.
In test [10] the test system is Inhibin beta A chain (activin A). In words: small molecules binding activin A – biochemical, small-molecule microarray, 635 nm fluorescence scan, primary screen (AID 1107).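 Further: mouse activin A protein probed at 4.33 µg/mL on printed slides; score merges bound-protein fluorescence near 667 nm with spot signal-to-noise.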 As to conditions: INHBA, higher = more signal.
In test [11] the test system is Human papillomavirus type 1a protein E7 (residues 44-93). In words: small molecules binding HPV E7 44-93 – biochemical, small-molecule microarray, residues 44-93, 635 nm fluorescence, primary screen (AID 1108).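 Further: E7 fragment applied at 1 µg/mL in TBST for 1 h at 4 C; score combines spot fluorescence with its signal to noise ratio.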 As to conditions: fluorescence 635 nm, higher = more signal.
The nature of test [12]: hepatitis C replication reporter changes, two-sided – Huh7 cells, luciferase reporter, HCV replication inhibitor project, primary screen (AID 1109).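 Further: huh7 hepatoma cells harbouring a luciferase neomycin HCV replicon reporter; luciferase luminescence as measure of HCV replicon replication; test concentration not given here.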 Particulars: Huh7 HCV replicon luciferase reporter, 48 h; higher = more signal.
Test [13] deals with Left-right determination factor 2 (Homo sapiens) (UniProt O00292). In words: small molecules binding LEFTY2 protein – biochemical, small-molecule microarray, 635 nm fluorescence scan, primary screen (AID 1110). Particulars: higher = more signal.
Sequence of Left-right determination factor 2 (Homo sapiens) (O00292 whole entry, looked up): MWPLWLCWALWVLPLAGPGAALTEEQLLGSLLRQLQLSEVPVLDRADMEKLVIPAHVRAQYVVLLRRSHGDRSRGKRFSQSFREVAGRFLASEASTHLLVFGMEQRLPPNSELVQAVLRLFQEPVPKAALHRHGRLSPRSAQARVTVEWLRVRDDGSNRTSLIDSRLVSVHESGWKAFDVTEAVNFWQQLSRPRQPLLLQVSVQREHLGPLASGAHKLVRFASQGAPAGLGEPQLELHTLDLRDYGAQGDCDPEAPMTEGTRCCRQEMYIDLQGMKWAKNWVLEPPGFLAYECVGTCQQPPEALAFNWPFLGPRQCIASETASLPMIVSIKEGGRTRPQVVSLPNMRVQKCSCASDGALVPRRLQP
The target of test [14] is Calmodulin-1 (Homo sapiens) (UniProt P0DP23). In words: small molecules binding calmodulin-1 with EGTA – biochemical, small-molecule microarray, Cy5-labelled CALM1, profiling panel (AID 1111).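 Further: labelled calmodulin applied in Tris saline Tween buffer holding calcium plus EGTA and DTT.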 As to conditions: Cy5-CALM1 binding fluorescence, higher = more signal.
The target is the same in test [15]. In words: small molecules binding Ca-loaded calmodulin-1 – biochemical, small-molecule microarray, Cy5-labelled CALM1, plus calcium, artefact control for SMM control-protein annotation, profiling panel (AID 1112).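 Further: score merges spot fluorescence with signal to noise from triplicate slides.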 As to conditions: Cy5-CALM1 binding fluorescence, higher = more signal.
Test [16] in a line: probe aWnt5a binding to arrayed compounds – biochemical, biotinylated probe, 635/667 nm fluorescence, primary screen (AID 1113).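 Further: score merges 667 nm fluorescence intensity with signal-to-noise per printed feature.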 As to conditions: small-molecule microarray, higher = more signal.
Test [17] can be described thus: probe aShh binding to arrayed compounds – biochemical, biotinylated probe, 635/667 nm fluorescence, primary screen (AID 1114).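 Further: probe is biotin-labelled aShh protein from a stem cell growth factor screen; measures binding of labelled protein to compounds printed on the slide; score merges feature fluorescence at 667 nm with signal-to-noise.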 Particulars: small-molecule microarray, higher = more signal.
Test [18] is described as follows: probe aNog binding to arrayed compounds – biochemical, biotinylated probe, 635/667 nm fluorescence, primary screen (AID 1115).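 Further: probe is biotinylated aNog protein used at 0.15 µg/mL for 1 h at 4 C; z-score combines 667 nm fluorescence of each spot with its signal to noise.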 As to conditions: small-molecule microarray, higher = more signal.
Test [19] has as its target Torsin-1A-interacting protein 1 (Homo sapiens) (UniProt Q5JTV8). In words: compound microarray binding of lysate hLAP1 – cell lysate, small-molecule microarray, COS7 lysate, 635/667 nm fluorescence, primary screen (AID 1116). As to conditions: 635 nm fluorescence, higher = more signal.
Test [20] addresses Alpha-bungarotoxin (Bungarus multicinctus) (UniProt P60615). In words: compounds binding labelled alpha-BTX control protein – biochemical, small-molecule microarray, Alexa647 label, 635/667 nm fluorescence, artefact control for SMM control protein annotation, profiling panel (AID 1117). Particulars: alpha-BTX-A647 binding fluorescence, higher = more signal.

Activity calls are given as the source filed them.

Sequence of Torsin-1A-interacting protein 1 (Homo sapiens) (Q5JTV8 whole entry, looked up): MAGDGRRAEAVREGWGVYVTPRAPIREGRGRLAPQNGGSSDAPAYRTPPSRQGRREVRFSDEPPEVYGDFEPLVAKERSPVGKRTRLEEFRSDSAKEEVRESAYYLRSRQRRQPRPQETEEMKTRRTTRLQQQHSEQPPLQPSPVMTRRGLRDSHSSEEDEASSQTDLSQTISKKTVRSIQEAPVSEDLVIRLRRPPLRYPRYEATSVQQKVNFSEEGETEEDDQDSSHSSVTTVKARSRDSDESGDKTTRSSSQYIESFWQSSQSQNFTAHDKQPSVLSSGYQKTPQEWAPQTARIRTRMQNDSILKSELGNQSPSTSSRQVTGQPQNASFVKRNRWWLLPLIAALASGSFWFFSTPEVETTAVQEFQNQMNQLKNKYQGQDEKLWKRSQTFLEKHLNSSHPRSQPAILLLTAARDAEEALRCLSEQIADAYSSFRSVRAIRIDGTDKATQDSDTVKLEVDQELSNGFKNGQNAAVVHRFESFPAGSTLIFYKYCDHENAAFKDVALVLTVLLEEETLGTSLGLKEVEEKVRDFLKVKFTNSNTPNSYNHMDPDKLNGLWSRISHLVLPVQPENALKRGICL
Sequence of Dickkopf-related protein 1 (Homo sapiens) (O94907 whole entry, looked up): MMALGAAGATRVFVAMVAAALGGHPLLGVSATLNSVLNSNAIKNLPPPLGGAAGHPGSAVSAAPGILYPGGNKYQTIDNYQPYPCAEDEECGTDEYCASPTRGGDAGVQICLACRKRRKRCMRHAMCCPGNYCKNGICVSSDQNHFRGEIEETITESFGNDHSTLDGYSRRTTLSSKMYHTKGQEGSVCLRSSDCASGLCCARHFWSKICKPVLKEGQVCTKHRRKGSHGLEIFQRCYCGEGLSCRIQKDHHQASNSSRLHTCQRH
Sequence of Alpha-bungarotoxin (Bungarus multicinctus) (P60615 whole entry, looked up): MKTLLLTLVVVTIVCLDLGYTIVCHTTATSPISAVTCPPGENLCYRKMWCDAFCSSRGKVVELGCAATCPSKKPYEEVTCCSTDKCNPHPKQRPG
Sequence of Fibroblast growth factor 10 (Homo sapiens) (O15520 whole entry, looked up): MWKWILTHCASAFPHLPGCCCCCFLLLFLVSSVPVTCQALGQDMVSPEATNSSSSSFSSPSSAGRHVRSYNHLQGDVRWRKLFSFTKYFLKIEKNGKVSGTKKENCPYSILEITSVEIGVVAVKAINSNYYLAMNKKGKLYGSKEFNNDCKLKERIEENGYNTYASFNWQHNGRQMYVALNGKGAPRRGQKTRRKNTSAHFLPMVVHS

For `CN(C)CCCCCCNC(=O)[C@@H]1C[C@@H]2C(=O)N[C@@H](Cc3ccccc3)C(=O)N2[C@@H]1c1ccc(O)cc1`, the composite z-score in test [1] is 1.51; in [2], 0.026; in [3], -0.127; in [5], 1.06; in test [6], 1.35; in test [7] it was 1.37. The composite z-score in [8] is 1.44; in [9], 1.38; in test [10], 1.41; in test [11], 1.13; in test [13], 1.02; in test [14], -0.565. Further, the composite z-score in [15] was -1.14; in test [16], -0.0425; in [17], 0.0668; in test [18], 0; in [19] it was 1.32; in test [20] it was 2.47. Further, the z-score in test [4] was -0.926 (inactive); in [12] it was 2.17.

As for `CN(C)CCCCCCNC(=O)[C@H]1C[C@H]2C(=O)N3CCC[C@H]3C(=O)N2[C@H]1c1ccc(O)cc1`, the composite z-score in [1] is 1.42; in test [2] it was 0.11; in test [3], 0.0341; in test [5], 1.28; in test [6], 1.35; in test [7], 1.6. Besides, the composite z-score in test [8] is 1.44; in [9], 1.25; in test [10], 1.08; in test [11], 1.12; in test [13], 1.44; in test [14] it was -1.17. The composite z-score in [15] is -2.33; in test [16], -0.0598; in [17], 0.178; in [18], 0.0459; in [19], 1.29; in [20], 0.73. In addition, the z-score in test [4] is -0.8 (inactive); in test [12] it was 1.42.

For `CCc1cccc(NC(=O)O[C@H]2[C@H](OC(=O)Nc3ccccc3-c3ccccc3)[C@@H](OC(=O)Nc3ccccc3-c3ccccc3)[C@@H](OC)O[C@@H]2CO)c1`, the composite z-score in test [1] turned out to be 1.29; in test [2] it was 0.481; in [3] it was 0.648; in test [5], 1.13; in test [6], 0.954; in test [7] it was 0.0707. Further, the composite z-score in [8] is 1.38; in test [9], -0.0897; in [10] it was 0.465; in test [11] it was 1.52; in test [13] it was 0.3; in test [14], 1.71. Moreover, the composite z-score is -0.0011 in test [15]; 0.0839 in test [16]; 0.432 in test [17]; 0.572 in [18]; 1.47 in test [19]; 1.53 in [20]. Moreover, the results for the z-score in [4] and in test [12] were -2.55 (inactive) and -3.79, respectively.

Take `COc1ccc(CCNC(=O)[C@@]2(C)c3ccccc3C(=O)N(C(C)C)[C@H]2c2ccc(CO)cc2)cc1`: the composite z-score was 0.5 in test [1]; 0.056 in [2]; -0.0776 in test [3]; 0.558 in [5]; -0.0218 in [6]; 0.41 in [7]. In addition, the composite z-score in test [8] is 0.335; in test [9], 0.503; in test [10], 0.918; in test [11] it was 0.0331; in test [13], 0.364; in test [14] it was -0.118. Also, the composite z-score in test [15] is -0.229; in [16], -0.131; in test [17], -0.0886; in test [18] it was -0.282; in test [19], 0.33; in [20], 0.672. The results for the z-score in [4] and in test [12] were -0.36 (inactive) and -1.3, respectively.

As for `CC(C)NC(=O)[C@@]1(c2ccc([N+](=O)[O-])cc2)CC(=O)N(C2CCCCC2)[C@@H]1c1ccc(CO)cc1I`, the composite z-score in test [1] was 1.04; in test [2], 0.719; in test [3] it was 0.902; in test [5], -0.0505; in test [6] it was 0.406; in [7], -0.527. Further, the composite z-score in test [8] is -0.573; in [9] it was -0.566; in test [10], -0.524; in [11] it was 0.621; in test [13] it was -0.159; in [14], 0.249. The composite z-score was 0.272 in test [15]; 0.0375 in test [16]; -0.189 in test [17]; 0.176 in test [18]; 0.707 in [19]; -0.174 in test [20]. The z-score in test [4] was 0.61 (inactive); in test [12] it was -2.16.

Take `COc1ccc(C#Cc2ccc3c(c2)[C@]2(C(=O)N3)[C@H](c3ccccc3OCCO)N3[C@H](c4ccccc4)[C@H](c4ccccc4)OC(=O)[C@H]3[C@@H]2C(=O)Nc2nc3ccccc3s2)cc1`: the composite z-score in test [1] is 1.64; in test [2] it was -0.0008; in test [3] it was -0.197; in test [5] it was 1.09; in test [6] it was 1.31; in test [7] it was 0.589. Also, the composite z-score was 1.27 in test [8]; 0.62 in test [9]; 0.322 in [10]; 1.35 in [11]; 0.464 in test [13]; 0.844 in test [14]. Moreover, the composite z-score is -0.104 in test [15]; -0.128 in test [16]; -0.0556 in test [17]; 1.76 in test [18]; 0.307 in test [19]; 1.62 in [20]. Besides, the z-score in test [4] was -1.11 (inactive); in test [12], -2.83.
